Experimental data from PubChem BioAssay.
Calls of active or inactive are those of the source.

Columns and labels:
[1] = molecular target: Albumin (Bos taurus) (UniProt P02769); assay: compounds binding labelled BSA control protein – biochemical, small-molecule microarray, Alexa647 label, 635/667 nm fluorescence, artefact control for SMM control protein annotation, profiling panel (AID 1118); settings: BSA-A647 binding, fluorescence 635 nm, higher = more signal;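 also: score merges 667 nm emission intensity and signal-to-noise per printed compound spot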
[2] = probe aXIP binding to arrayed compounds – biochemical, NeuroSMM set, 635/667 nm fluorescence, primary screen (AID 1119); settings: small-molecule microarray, higher = more signal, called active from +8 up or from −8 down;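 also: probe is the protein aXip251-270 applied at 1 µg/mL to compound-printed slides; binding of probe to printed compounds measured as 667 nm fluorescence plus signal to noise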
[3] = probe aNOTCH3 binding on compound microarray – biochemical, small-molecule microarray, 635/667 nm fluorescence, primary screen (AID 1120); settings: higher = more signal;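 also: probe is a biotin-tagged antibody raised against NOTCH3 rather than NOTCH3 protein; score merges spot fluorescence near 667 nm with spot signal to noise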
[4] = probe aNOTCH2 binding on compound microarray – biochemical, small-molecule microarray, 635/667 nm fluorescence, primary screen (AID 1121); settings: higher = more signal;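 also: score merges feature fluorescence read at 667 nm with its signal to noise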
[5] = molecular target: Carbonic anhydrase 2 (Homo sapiens) (UniProt P00918); assay: compounds binding carbonic anhydrase 2 – biochemical, small-molecule microarray, Alexa647-labelled CAII, profiling panel (AID 1122); settings: CAII-A647 binding fluorescence, higher = more signal
[6] = COS7 lysate on small-molecule microarray, probe aHis, 635 nm (AID 1123); settings: COS7 cell lysate, fluorescence, higher = more signal;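 also: z-score combines 667nm fluorescence intensity with signal-to-noise per printed compound spot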
[7] = probe aLAP1 signal on lysate-treated microarray – cell lysate, small-molecule microarray, COS7 lysate, primary screen (AID 1124); settings: probe aLAP1, fluorescence, higher = more signal;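 also: lysate comes from COS7 cells expressing LAP1 and is applied at 0.3 µg/mL; score merges spot fluorescence near 667 nm with signal-to-noise over triplicate slides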
[8] = tested on: Sam68 (KHDRBS1); assay: compounds binding KHDRBS1 protein – biochemical, small-molecule microarray, 635 nm fluorescence, primary screen (AID 1125); settings: higher = more signal;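 also: score merges 667 nm channel intensity with signal to noise over triplicate slides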
[9] = tested on: Chordin-like protein 2 (CHRDL2); assay: compounds binding chordin-like 2 – biochemical, small-molecule microarray, 635 nm fluorescence, primary screen (AID 1126); settings: fluorescence 635 nm, higher = more signal;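 also: printed compound slides probed with Chrdl2 protein at 4 µg/mL for 1 h at 4 C; score merges 667 nm emission intensity with signal to noise over three replicate slides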
[10] = molecular target: Concanavalin-A (Canavalia ensiformis) (UniProt P02866); assay: compounds binding concanavalin A lectin – biochemical, small-molecule microarray, Alexa647 label, 635 nm, artefact control for SMM control protein annotation, primary screen (AID 1127); settings: ConA-A647 binding fluorescence, higher = more signal;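 also: z combines 667 nm emission intensity with signal-to-noise across three replicate slides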
[11] = compounds binding Alexa647 anti-His antibody – biochemical, small-molecule microarray, 635 nm fluorescence, artefact control for SMM control protein annotation, primary screen (AID 1128); settings: higher = more signal;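 also: score merges feature fluorescence with signal-to-noise for each printed compound spot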
[12] = tested on: Human papillomavirus type 1a E7 protein (residues 1-88); assay: HPV1a E7 small-molecule binders, primary screen, biochemical, small-molecule microarray, residues 1-88, 635 nm (AID 1129); settings: small-molecule microarray binding, fluorescence 635 nm; higher = more signal
[13] = molecular target: Focal adhesion kinase 1 (Homo sapiens) (UniProt Q05397); assay: PTK2 protein binding on printed compound slides – biochemical, small-molecule microarray, 635/667 nm fluorescence, BSA, DTT, primary screen (AID 1130); settings: 635 nm fluorescence, higher = more signal;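 also: composite of spot emission at 667 nm and signal to noise over triplicate slides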
[14] = tested on: Fibrinogen (Alexa647-labelled); assay: Alexa647-fibrinogen binding to printed small molecules – biochemical, small-molecule microarray, 635/667 nm fluorescence, artefact control for SMM control-protein annotation, profiling panel (AID 1131); settings: fibrinogen-A647 binding fluorescence, higher = more signal;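 also: z-score merges 667 nm fluorescence with per-spot signal-to-noise over triplicate slides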
[15] = molecular target: Follistatin (Homo sapiens) (UniProt P19883); assay: FST protein binding to printed compounds – biochemical, small-molecule microarray, 635/667 nm fluorescence, primary screen (AID 1132); settings: 635 nm fluorescence, higher = more signal
[16] = molecular target: Fibroblast growth factor 2 (Homo sapiens) (UniProt P09038); assay: basic fibroblast growth factor binding to printed compounds – biochemical, small-molecule microarray, 635/667 nm fluorescence, primary screen (AID 1133); settings: FGF2, fluorescence 635/667, higher = more signal
[17] = JC-1 mitochondrial potential readout, lung cancer cells – cell-based, A549, JC-1 fluorescence, basal, 24 h, 100 nL, profiling panel (AID 1138); settings: higher = more signal;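 also: A549 lung adenocarcinoma cells under basal conditions with no added stimulus; test concentration not given here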
[18] = tested on: Lefty1; assay: Lefty1 protein binding to printed compounds – biochemical, small-molecule microarray, 635/667 nm fluorescence, primary screen (AID 1139); settings: fluorescence 635/667, higher = more signal
[19] = tested on: wheat germ agglutinin (Triticum aestivum), Alexa647-labelled; assay: Alexa647-WGA lectin binding to printed small molecules – biochemical, small-molecule microarray, 635/667 nm fluorescence, artefact control for SMM control-protein annotation, profiling panel (AID 1140); settings: WGA-A647 binding, 635 nm fluorescence, higher = more signal;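 also: score merges 667 nm feature emission with signal to noise over triplicate slides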
[20] = molecular target: Luciferin 4-monooxygenase (Photinus pyralis) (UniProt P08659); assay: inhibition of purified Photinus pyralis luciferase – biochemical, luminescence, purified enzyme, 2006 set, primary screen (AID 1141); settings: purified firefly luciferase, SteadyGlo luminescence, 30 min; higher = more signal, called active from +8 up or from −8 down;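 also: cell-free assay with purified firefly luciferase at 100 ng per well in PBS; test concentration not given here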
Chain of Luciferin 4-monooxygenase (Photinus pyralis) (P08659 whole entry, looked up): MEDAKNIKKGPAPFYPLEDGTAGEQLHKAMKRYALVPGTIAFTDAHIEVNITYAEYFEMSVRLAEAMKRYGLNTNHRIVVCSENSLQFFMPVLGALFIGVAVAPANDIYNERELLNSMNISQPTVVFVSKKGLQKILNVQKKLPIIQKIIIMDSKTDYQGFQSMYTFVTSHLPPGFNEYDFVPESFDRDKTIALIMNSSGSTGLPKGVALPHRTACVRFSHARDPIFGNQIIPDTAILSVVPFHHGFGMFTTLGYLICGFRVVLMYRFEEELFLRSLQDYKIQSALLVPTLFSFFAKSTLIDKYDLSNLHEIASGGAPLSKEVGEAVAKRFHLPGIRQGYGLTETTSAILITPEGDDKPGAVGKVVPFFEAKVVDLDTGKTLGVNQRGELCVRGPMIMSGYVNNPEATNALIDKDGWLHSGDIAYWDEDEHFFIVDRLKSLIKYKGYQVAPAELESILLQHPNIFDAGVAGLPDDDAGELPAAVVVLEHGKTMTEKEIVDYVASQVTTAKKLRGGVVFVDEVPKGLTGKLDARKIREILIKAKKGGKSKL

Chain of Albumin (Bos taurus) (P02769 whole entry, looked up): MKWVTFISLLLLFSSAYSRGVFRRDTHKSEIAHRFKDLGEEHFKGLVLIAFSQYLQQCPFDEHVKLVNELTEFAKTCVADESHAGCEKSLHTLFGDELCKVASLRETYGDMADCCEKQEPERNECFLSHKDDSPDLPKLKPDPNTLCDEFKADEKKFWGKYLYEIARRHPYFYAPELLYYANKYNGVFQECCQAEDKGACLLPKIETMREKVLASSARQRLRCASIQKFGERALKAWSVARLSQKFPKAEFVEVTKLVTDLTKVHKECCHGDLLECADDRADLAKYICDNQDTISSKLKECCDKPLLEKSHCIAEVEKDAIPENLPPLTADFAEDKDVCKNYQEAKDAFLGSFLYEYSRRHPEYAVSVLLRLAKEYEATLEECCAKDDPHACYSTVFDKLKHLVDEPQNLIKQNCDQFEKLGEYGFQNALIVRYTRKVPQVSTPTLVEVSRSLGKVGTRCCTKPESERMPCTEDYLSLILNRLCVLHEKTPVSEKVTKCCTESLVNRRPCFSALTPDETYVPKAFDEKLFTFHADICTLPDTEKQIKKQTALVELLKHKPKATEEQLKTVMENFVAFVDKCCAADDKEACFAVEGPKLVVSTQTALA
Chain of Concanavalin-A (Canavalia ensiformis) (P02866 whole entry, looked up): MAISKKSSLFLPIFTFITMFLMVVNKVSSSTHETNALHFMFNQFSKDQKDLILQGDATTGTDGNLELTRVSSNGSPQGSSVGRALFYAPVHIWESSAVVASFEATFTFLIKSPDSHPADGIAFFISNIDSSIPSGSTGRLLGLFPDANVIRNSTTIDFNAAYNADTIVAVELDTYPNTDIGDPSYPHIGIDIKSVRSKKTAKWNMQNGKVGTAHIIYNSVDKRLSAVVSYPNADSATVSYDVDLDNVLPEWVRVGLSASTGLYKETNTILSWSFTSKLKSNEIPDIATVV
Chain of Follistatin (Homo sapiens) (P19883 whole entry, looked up): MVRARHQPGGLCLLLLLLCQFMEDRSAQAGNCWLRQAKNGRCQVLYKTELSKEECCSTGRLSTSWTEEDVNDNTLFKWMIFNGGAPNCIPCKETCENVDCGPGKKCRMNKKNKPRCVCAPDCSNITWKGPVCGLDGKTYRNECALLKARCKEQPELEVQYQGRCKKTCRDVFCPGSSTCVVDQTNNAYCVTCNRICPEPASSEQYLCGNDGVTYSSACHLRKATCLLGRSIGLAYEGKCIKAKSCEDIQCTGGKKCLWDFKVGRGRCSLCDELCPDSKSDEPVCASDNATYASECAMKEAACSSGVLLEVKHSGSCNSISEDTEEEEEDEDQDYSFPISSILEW
Chain of Fibroblast growth factor 2 (Homo sapiens) (P09038 whole entry, looked up): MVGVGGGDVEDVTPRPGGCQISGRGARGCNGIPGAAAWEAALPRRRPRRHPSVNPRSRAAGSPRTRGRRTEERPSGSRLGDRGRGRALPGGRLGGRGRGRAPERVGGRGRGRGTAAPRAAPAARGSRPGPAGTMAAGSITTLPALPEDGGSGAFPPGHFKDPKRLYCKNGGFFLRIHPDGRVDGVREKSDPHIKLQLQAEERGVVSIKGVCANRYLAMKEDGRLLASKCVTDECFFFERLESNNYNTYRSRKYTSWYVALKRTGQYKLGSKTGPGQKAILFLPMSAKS
Chain of Focal adhesion kinase 1 (Homo sapiens) (Q05397 whole entry, looked up): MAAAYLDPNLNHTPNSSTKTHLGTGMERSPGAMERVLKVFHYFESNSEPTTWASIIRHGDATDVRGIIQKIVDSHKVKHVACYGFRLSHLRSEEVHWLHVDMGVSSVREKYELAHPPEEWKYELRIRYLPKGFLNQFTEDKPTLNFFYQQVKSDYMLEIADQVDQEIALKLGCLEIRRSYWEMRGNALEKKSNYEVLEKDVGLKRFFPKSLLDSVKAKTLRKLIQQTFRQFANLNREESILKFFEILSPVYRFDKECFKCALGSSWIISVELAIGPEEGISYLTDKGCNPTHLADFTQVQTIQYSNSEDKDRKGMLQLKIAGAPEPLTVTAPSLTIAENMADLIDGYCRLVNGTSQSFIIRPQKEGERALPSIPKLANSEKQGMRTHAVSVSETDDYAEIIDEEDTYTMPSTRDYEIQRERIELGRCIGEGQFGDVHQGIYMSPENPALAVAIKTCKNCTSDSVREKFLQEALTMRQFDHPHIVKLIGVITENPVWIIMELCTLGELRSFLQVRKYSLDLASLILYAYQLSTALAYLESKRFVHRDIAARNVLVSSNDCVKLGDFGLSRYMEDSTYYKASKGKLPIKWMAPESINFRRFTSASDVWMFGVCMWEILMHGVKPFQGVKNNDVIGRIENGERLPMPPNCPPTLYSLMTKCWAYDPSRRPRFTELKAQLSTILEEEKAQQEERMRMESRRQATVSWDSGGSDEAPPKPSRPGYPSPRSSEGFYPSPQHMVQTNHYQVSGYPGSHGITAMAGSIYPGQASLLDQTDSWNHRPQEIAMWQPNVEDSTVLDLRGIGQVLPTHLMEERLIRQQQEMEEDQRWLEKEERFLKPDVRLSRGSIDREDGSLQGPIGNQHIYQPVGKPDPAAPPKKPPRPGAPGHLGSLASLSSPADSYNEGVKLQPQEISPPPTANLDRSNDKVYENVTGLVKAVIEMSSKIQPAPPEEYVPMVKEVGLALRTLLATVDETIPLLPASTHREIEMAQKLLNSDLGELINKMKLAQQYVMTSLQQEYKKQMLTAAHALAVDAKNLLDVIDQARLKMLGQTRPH

Compound	composite z-score [1]	composite Z-score [2]	composite z-score [3]	composite z-score [4]	composite z-score [5]	composite z-score [6]	composite z-score [7]	composite z-score [8]	composite z-score [9]	composite z-score [10]	composite z-score [11]	composite z-score [12]	composite z-score [13]	composite z-score [14]	composite z-score [15]	composite z-score [16]	z-score [17]	composite z-score [18]	composite z-score [19]	z-score [20]
C=CCN1C(=O)[C@@]2(O[C@@H](CCn3cc([C@H](O)c4ccccc4)nn3)[C@H]([Si](C)(C)c3ccc(OC)cc3)[C@H]2C)c2cc(N3CCOC3=O)ccc21	0.0865	0.146 (inactive)	-0.0932	-0.0666	0.614	1.02	0.0741	1.11	-0.0548	-0.559	1.34	1.16	0.533	-0.285	0.0302	0.0085	0.899	-0.192	-0.605	-0.731 (inactive)
COC(=O)[C@H]1[C@@H]2COc3ccccc3[C@H]2N[C@H]1C(=O)OC	0.235	0.0807 (inactive)	-0.0351	-0.135	0.414	0.476	0.315	0.429	0.122	0.548	-0.0432	0.0902	0.404	0.428	0.214	0.446	0.603	0.171	0.274	-1.37 (inactive)
COCCOC(=O)N1C(=O)[C@@]2(c3cc(C#CCNC(N)=O)ccc31)[C@H](c1ccc(OCCO)cc1)N1[C@H](c3ccccc3)[C@H](c3ccccc3)OC(=O)[C@H]1[C@@H]2C(=O)Nc1nc2ccccc2s1	-0.76	-0.0202 (inactive)	-0.124	-0.126	0.277	0.447	0.338	0.289	0.903	0.915	0.0799	-0.393	0.0616	0.398	1.28	0.779	-2.32	0.83	0.755	-3.42 (inactive)
CC(C)[Si](OCC[C@H]1O[C@]2(C(=O)N(Cc3ccccc3)c3ccccc32)[C@@H](C)[C@@H]1[Si](C)(C)O)(C(C)C)C(C)C	0.114	-0.0745 (inactive)	0.0026	-0.148	0.191	0.379	0.0893	0.0631	-0.0644	0.367	-0.197	-0.694	0.104	0.618	0.122	-0.206	-0.761	0.218	0.128	-0.183 (inactive)
C=CC[C@]1(C(=O)O)N=C(c2ccc(OCCCO)cc2)O[C@H]1c1ccccc1	0.769	0.523 (inactive)	-0.0591	0.0415	0.758	2.37	0.563	0.351	-0.916	0.486	0.254	-0.531	-0.231	0.243	-0.367	-0.503	-0.124	-1.09	1.25	-1.8 (inactive)
CCN1C(C)=C(C(=O)OC)[C@@H](c2ccccc2)N2C(=O)[C@@]3(C(=O)OC)O[C@@]12[C@@H]1C(=O)N(C)C(=O)[C@@H]13	0.216	0.0523 (inactive)	0.19	-0.141	0.752	0.32	0.164	0.686	1.01	0.418	1.65	0.812	-0.23	0.819	0.968	0.916	0.842	0.819	1.12	-0.701 (inactive)
COC(=O)Cn1c(C(=O)N2CCCC2)cc2c1C[C@H]1CN(C(=O)c3ccccc3)[C@@](Cc3ccccc3)(C(=O)OC)[C@@H]21	1.06	0.0529 (inactive)	-0.0647	0.0292	0.752	1.99	-0.263	0.185	-1.13	0.831	1.64	0.684	0.714	1.01	0.0488	-0.684	0.367	0.142	1.43	0.659 (inactive)
CO[C@H]1COC(=O)[C@@H](OCc2ccccc2)C=C[C@H](C)[C@@H](OC)COC(=O)[C@H](OCc2ccccc2)C=C[C@@H]1C	-0.695	-0.738 (inactive)	-0.0682	-0.179	-0.516	-0.838	-0.885	-0.693	-0.51	-0.218	-0.12	-0.0882	0.104	-0.305	0.266	0.552	1.99	0.67	-0.244	-1.99 (inactive)
CCCC=C(CCC)[C@@H](NC(=O)c1ccc(C(F)(F)F)cc1)c1ccccc1	-0.0332	0.0895 (inactive)	0.191	-0.0007	0.104	1.29	-0.805	0.989	-0.815	0.483	0.81	0.788	0.0363	0.0538	0.0643	-0.764	-2.54	0.0969	0.352	1.2 (inactive)
C=CC[C@@]1(C(=O)N2CCOCC2)N=C(c2ccc(OCCCO)cc2)O[C@@H]1c1ccccc1	0.18	0.0379 (inactive)	-0.223	-0.327	0.716	2.17	-0.108	-0.157	-0.796	-0.226	0.805	1.19	1.57	-0.0135	-0.338	-0.355	1.89	-1.02	0.868	-0.871 (inactive)
C=CC[C@]1(C(=O)NCC(O)CO)N=C(c2ccc(OCCCO)cc2)O[C@H]1c1ccccc1 (stereo not given in full)	0.704	1.59 (inactive)	-0.0391	-0.0877	0.793	3.04	1.3	-0.126	-1.43	-0.49	0.307	0.904	0.12	0.106	-0.307	-0.651	0.985	-1.51	0.587	-0.428 (inactive)
